High-throughput results as filed in PubChem.
The list is not random: actives were taken first. Their share in the collection is about 2%.
MBD2 DNA inh – MBD2-methylated oligo binding inhibition | inhibition, % at 4.4 µM | 370,000 tested, 0.31% active | TR-FRET, MBD2 binding to methylated oligonucleotide; in the data active = inhibition above about 13%
TCR CD3 inh – inhibitors of human TCR-CD3 interaction | TAMRA-labeled TCR probe fluorescence, biochemical | inhibition, % at 9.4 µM | 360,000 tested, 0.37% active | AID 651800; in the data active = inhibition above about 19%;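 also: recombinant mutant TCR 2C K166C tagged with TAMRA read by polarization; 0% = receptor in buffer alone and 100% = receptor with positive control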
LEDGF integ inh – blocks HIV-1 LEDGF/p75-dependent DNA integration; TR-FRET IN-LEDGF/p75 DNA integration, Eu/Cy5; inhibition, % at 3.7 µM; 370,000 tested, 0.64% active;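 active = inhibition above the screen-wide mean plus 3 SD, cut at about 13% in these data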;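 also: signal is the Cy5 over europium emission ratio at 671 and 618 nm; 0% = plate median of compound wells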
UHRF1 MBD2 ctr – UHRF1 methyl-DNA binding inhibition | inhibition, % at 4.4 µM | Q96T88 | UHRF1 binding to methylated oligo, TR-FRET | 370,000 tested, 0.75% active | AID 687016; in the data active = inhibition above about 21%;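 also: UHRF1 SRA domain binding a hemimethylated CpG hairpin DNA probe; 0% = median of test compound wells and 100% = reference inhibitor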
Rin1-Abl PPI inh – human Rin1-Abl interaction inhibition | TR-FRET Rin1/Abl binding, biochemical | inhibition, % at 7.35 µM | 360,000 tested, 0.4% active; in the data active = inhibition above about 5%, passing the limit was not always enough
An asterisk follows results filed as active; . = no result given.

SMILES	MBD2 DNA inh	TCR CD3 inh	LEDGF integ inh	UHRF1 MBD2 ctr	Rin1-Abl PPI inh
O=C(Nc1c(-c2ccc(Cl)cc2)[nH][nH]c1=O)c1ccccc1Cl	-5	8	-5	-8	3
COc1ccc(N(CC(=O)N/N=C/c2ccccc2OC)S(=O)(=O)c2ccccc2)cc1	2	0	2	0	-2
Cc1occc1CNc1ncnc2ccc(-c3ccc4c(c3)OCO4)cc12	-1	.	11	0	.
COC(=O)c1ccc2nc(-c3ccc(OC)c(OC)c3)c(Cc3ccc(OC)cc3C)n2c1	12	-7	-3	21*	-2
C[C@H](CO)N1C[C@H](C)[C@@H](CN(C)C(=O)Nc2cccc(F)c2)OCc2cn(nn2)CCCC1=O	-3	5	-2	-1	.
CCCCn1nc(NC(=O)CC)c2cc3cc(OC)ccc3nc21	11	-5	-2	22*	1
COc1ccc(CN(C)C[C@H]2OCCCC[C@@H](C)Oc3ccc(NS(C)(=O)=O)cc3C(=O)N([C@H](C)CO)C[C@@H]2C)cc1	-2	8	-9	-1	0
O=C(COc1cccnc1[N+](=O)[O-])N1CCN(C(=O)c2ccco2)CC1	4	11	-6	25*	-4
Cc1ccc(-c2c[n+](CC(=O)Nc3ccc(C)cc3C)c3n2CCC3)cc1	0	-2	-4	37*	-2
CCc1nc2c(OCc3cccc(Cl)c3)cccn2c1N(C)C(=O)Nc1ccccc1OC	0	4	-1	-1	0
C[C@@H](NC(=O)c1[nH]cnc1C(=O)Nc1nccs1)c1ccccc1	-3	5	1	2	-1
CCCCN1CC(COCc2ccccc2)Oc2cccc(Oc3ccc(SC)c(C)c3)c2S1(=O)=O (stereo not drawn)	13	5	-2	23*	.
CCCc1nc2ccc(C(=O)OC)cn2c1Cc1ccccc1OC	-4	4	4	23*	.
COc1ccc(NS(=O)(=O)c2cc(NC(=O)CCc3ccccc3)ccc2N2CCOCC2)cc1	6	-5	-1	31*	1
c1ccc(CNC2CCC23CCC(c2ccccc2)CC3)cc1 (stereo not drawn)	3	.	3	81*	.
CC(C)(C)c1ccc(S(=O)(=O)NC(=O)C2(C)CCN2C(=O)Cc2ccccc2Cl)cc1 (stereo not drawn)	-2	2	1	1	-1
COc1ccc(Br)cc1C(=O)Nc1ccccc1N1CCN(C(=O)c2ccccc2)CC1	1	7	0	0	-3
O=C(O)c1ccccc1C(=O)c1ccc(Br)s1	2	4	4	13	3
COc1cccc(C(=O)OCC(=O)NC(C)CCc2ccccc2)c1O (stereo not drawn)	3	-1	-3	2	-3
COc1ccc(OC)c(CNc2c(C=O)c(=O)[nH]c3ccccc23)c1	-3	6	1	43*	-3
Cc1ccc(CSc2nc3c(c(=O)[nH]2)CCC3)cc1	1	5	2	58*	-1
Cc1cc(C(=O)OCC(=O)NC2CC2)ccc1[N+](=O)[O-]	4	-13	-2	80*	0
CCCCCn1c(=O)[nH]c2cc(C(=O)NCc3ccc4c(c3)OCO4)ccc2c1=O	2	7	-2	30*	1
COc1ccccc1-n1nnnc1SCC(=O)Nc1ccc(C)c(N)c1	3	-1	0	-1	2
Clc1cccc(Cc2c(C3CCCCC3)nc3c4ccccc4ccn23)c1	3	4	6	24*	.
SMILES	MBD2 DNA inh	TCR CD3 inh	LEDGF integ inh	UHRF1 MBD2 ctr	Rin1-Abl PPI inh
CN1C(=O)/C(=C/c2ccc(-c3ccccc3[N+](=O)[O-])o2)SC1=Nc1ccc(Cl)c(C(=O)O)c1	-5	8	2	-1	-1
COc1ccccc1C(=O)NNC(=O)c1ccc(C)cc1	1	-4	-4	2	-2
C#CCCOC(=O)N1C2=NC(C(=O)OC)=C(C(=O)OC)[C@@H]3N(C)c4ccccc4[C@]23C[C@H]1CO	-1	-2	-1	-1	1
Clc1cccc(Cc2c(-c3cccc(Cl)c3)nc3ccc(Br)cn23)c1	5	2	-3	3	-21
COCc1c(C(N)=O)nnn1-c1nonc1N	1	6	4	32*	0
CCOc1cc(/C=C2\C(=N)N3N=C(S(=O)(=O)CC)SC3=NC2=O)ccc1OC(=O)c1ccco1	3	2	1	1	3
